Results from the supplement of paper PMC7595190.

What was measured:
Assay in all cases: CellTox Green cytotoxicity fluorescence relative to DMSO vehicle (fold of vehicle RFU); higher = more cell death (loss of membrane integrity), active = 2 or more
CMK = tested on: CMK
Summary of the method: (§1)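 Single compounds from the Selleckchem apoptosis library were applied at final 0.01, 0.1 and 1 µM (0.1% DMSO vehicle) to MV4-11, CMK and Kasumi-1 cells seeded at 4.0 × 10^4 cells per well with CellTox Green reagent. After incubation at 37 °C, 5% CO2, fluorescence was read at 24, 48 and 72 h. Cytotoxicity, meaning loss of membrane integrity, is shown as fold of the DMSO vehicle signal.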

Kasumi-1 = tested on: Kasumi-1
Summary of the method: as §1

MV4-11 = tested on: MV4-11
Summary of the method: as §1

Measured: CellTox Green cytotoxicity fluorescence

Fc1ccc(CNc2ncnc3ccc(F)cc23)cc1 [Spautin-1]
inactive: CMK; 0.01 µM, 24 h 0.96 | CMK; 0.01 µM, 48 h 1.08 | CMK; 0.01 µM, 72 h 1.16 | CMK; 0.1 µM, 24 h 0.971 | CMK; 0.1 µM, 48 h 0.943 | CMK; 0.1 µM, 72 h 0.916 | CMK; 1 µM, 24 h 0.983 | CMK; 1 µM, 48 h 0.967 | CMK; 1 µM, 72 h 0.917 | Kasumi-1; 0.01 µM, 24 h 1.03 | Kasumi-1; 0.01 µM, 48 h 1.04 | Kasumi-1; 0.01 µM, 72 h 0.987 | Kasumi-1; 0.1 µM, 24 h 1 | Kasumi-1; 0.1 µM, 48 h 1 | Kasumi-1; 0.1 µM, 72 h 0.997 | Kasumi-1; 1 µM, 24 h 1.04 | Kasumi-1; 1 µM, 48 h 1.01 | Kasumi-1; 1 µM, 72 h 1.01

CN(C)CCCCC(=O)Nc1ccc(NC(=S)NC(=O)c2ccc(C(C)(C)C)cc2)cc1 [Tenovin-6]
inactive: CMK; 0.01 µM, 24 h 0.978 | CMK; 0.01 µM, 48 h 0.97 | CMK; 0.01 µM, 72 h 0.94 | CMK; 0.1 µM, 24 h 1 | CMK; 0.1 µM, 48 h 0.991 | CMK; 0.1 µM, 72 h 0.973 | CMK; 1 µM, 24 h 1.01 | CMK; 1 µM, 48 h 1.03 | CMK; 1 µM, 72 h 0.875 | Kasumi-1; 0.01 µM, 24 h 0.99 | Kasumi-1; 0.01 µM, 48 h 0.965 | Kasumi-1; 0.01 µM, 72 h 0.966 | Kasumi-1; 0.1 µM, 24 h 0.947 | Kasumi-1; 0.1 µM, 48 h 0.912 | Kasumi-1; 0.1 µM, 72 h 0.879 | Kasumi-1; 1 µM, 24 h 0.958 | Kasumi-1; 1 µM, 48 h 1 | Kasumi-1; 1 µM, 72 h 1.01

CC(C)CC(NC(=O)C(Cc1ccccc1)CC(O)C(Cc1ccccc1)NC(=O)OC(C)(C)C)C(=O)NC(Cc1ccccc1)C(N)=O (stereo not drawn)
inactive: CMK; 0.01 µM, 24 h 1 | CMK; 0.01 µM, 48 h 1 | CMK; 0.01 µM, 72 h 1.03 | CMK; 0.1 µM, 24 h 0.943 | CMK; 0.1 µM, 48 h 0.922 | CMK; 0.1 µM, 72 h 0.899 | CMK; 1 µM, 24 h 0.947 | CMK; 1 µM, 48 h 0.949 | CMK; 1 µM, 72 h 0.919 | Kasumi-1; 0.01 µM, 24 h 0.952 | Kasumi-1; 0.01 µM, 48 h 0.963 | Kasumi-1; 0.01 µM, 72 h 0.962 | Kasumi-1; 0.1 µM, 24 h 0.943 | Kasumi-1; 0.1 µM, 48 h 0.974 | Kasumi-1; 0.1 µM, 72 h 0.946 | Kasumi-1; 1 µM, 24 h 0.912 | Kasumi-1; 1 µM, 48 h 0.993 | Kasumi-1; 1 µM, 72 h 1 | MV4-11; 0.01 µM, 24 h 0.952 | MV4-11; 0.01 µM, 48 h 0.964 | MV4-11; 0.01 µM, 72 h 0.968 | MV4-11; 0.1 µM, 24 h 0.937 | MV4-11; 0.1 µM, 48 h 0.952 | MV4-11; 0.1 µM, 72 h 0.944 | MV4-11; 1 µM, 24 h 0.919 | MV4-11; 1 µM, 48 h 0.947 | MV4-11; 1 µM, 72 h 0.967

O=C1C(=O)N(Cc2ccc(Cl)c(Cl)c2)c2ccccc21 [Apoptosis Activator 2]
inactive: CMK; 0.01 µM, 24 h 1.01 | CMK; 0.01 µM, 48 h 1.02 | CMK; 0.01 µM, 72 h 1.01 | CMK; 0.1 µM, 24 h 1.03 | CMK; 0.1 µM, 48 h 1.04 | CMK; 0.1 µM, 72 h 1.02 | CMK; 1 µM, 24 h 0.981 | CMK; 1 µM, 48 h 1.01 | CMK; 1 µM, 72 h 0.986 | Kasumi-1; 0.01 µM, 24 h 0.997 | Kasumi-1; 0.01 µM, 48 h 1 | Kasumi-1; 0.01 µM, 72 h 1.01 | Kasumi-1; 0.1 µM, 24 h 1 | Kasumi-1; 0.1 µM, 48 h 0.985 | Kasumi-1; 0.1 µM, 72 h 0.971 | Kasumi-1; 1 µM, 24 h 1.02 | Kasumi-1; 1 µM, 48 h 1.04 | Kasumi-1; 1 µM, 72 h 1.04 | MV4-11; 0.01 µM, 24 h 0.971 | MV4-11; 0.01 µM, 48 h 0.978 | MV4-11; 0.01 µM, 72 h 0.98 | MV4-11; 0.1 µM, 24 h 1.02 | MV4-11; 0.1 µM, 48 h 1.03 | MV4-11; 0.1 µM, 72 h 1.02 | MV4-11; 1 µM, 24 h 1.02 | MV4-11; 1 µM, 48 h 1.13 | MV4-11; 1 µM, 72 h 1.13

CC(=O)N1c2ccc(-c3ccc(C(=O)O)cc3)cc2[C@H](Nc2ccc(Cl)cc2)C[C@@H]1C
inactive: CMK; 0.01 µM, 24 h 0.995 | CMK; 0.01 µM, 48 h 1.1 | CMK; 0.01 µM, 72 h 0.996 | CMK; 0.1 µM, 24 h 1.2 | CMK; 0.1 µM, 48 h 1.71 | CMK; 0.1 µM, 72 h 1.37 | CMK; 1 µM, 24 h 1.33 | CMK; 1 µM, 48 h 1.93 | CMK; 1 µM, 72 h 1.57 | Kasumi-1; 0.01 µM, 24 h 0.959 | Kasumi-1; 0.01 µM, 48 h 0.98 | Kasumi-1; 0.01 µM, 72 h 1.03 | Kasumi-1; 0.1 µM, 24 h 1.06 | Kasumi-1; 0.1 µM, 48 h 1.36 | Kasumi-1; 0.1 µM, 72 h 1.49 | Kasumi-1; 1 µM, 24 h 1.09 | Kasumi-1; 1 µM, 48 h 1.66 | Kasumi-1; 1 µM, 72 h 1.92

O=C1NC(=NCc2cccs2)S/C1=C\c1ccc2ncccc2c1
inactive: CMK; 0.01 µM, 24 h 1.02 | CMK; 0.01 µM, 48 h 1.04 | CMK; 0.01 µM, 72 h 1.07 | CMK; 0.1 µM, 24 h 0.996 | CMK; 0.1 µM, 48 h 1 | CMK; 0.1 µM, 72 h 0.991 | CMK; 1 µM, 24 h 1.03 | CMK; 1 µM, 48 h 1.09 | CMK; 1 µM, 72 h 1.08 | Kasumi-1; 0.01 µM, 24 h 0.99 | Kasumi-1; 0.01 µM, 48 h 0.991 | Kasumi-1; 0.01 µM, 72 h 0.96 | Kasumi-1; 0.1 µM, 24 h 1.01 | Kasumi-1; 0.1 µM, 48 h 1.04 | Kasumi-1; 0.1 µM, 72 h 1 | Kasumi-1; 1 µM, 24 h 1.02 | Kasumi-1; 1 µM, 48 h 1.01 | Kasumi-1; 1 µM, 72 h 1.01

c1ccc2c(CCNc3ccc(Nc4ccncc4)cc3)c[nH]c2c1 [Serdemetan]
inactive: CMK; 0.01 µM, 24 h 0.966 | CMK; 0.01 µM, 48 h 0.966 | CMK; 0.01 µM, 72 h 0.987 | CMK; 0.1 µM, 24 h 0.95 | CMK; 0.1 µM, 48 h 0.971 | CMK; 0.1 µM, 72 h 1.05 | CMK; 1 µM, 24 h 0.925 | CMK; 1 µM, 48 h 1.67 | Kasumi-1; 0.01 µM, 24 h 0.983 | Kasumi-1; 0.01 µM, 48 h 0.933 | Kasumi-1; 0.01 µM, 72 h 0.904 | Kasumi-1; 0.1 µM, 24 h 0.969 | Kasumi-1; 0.1 µM, 48 h 0.964 | Kasumi-1; 0.1 µM, 72 h 0.955 | Kasumi-1; 1 µM, 24 h 1.01 | Kasumi-1; 1 µM, 48 h 1.45 | Kasumi-1; 1 µM, 72 h 1.77 | MV4-11; 0.01 µM, 24 h 0.97 | MV4-11; 0.01 µM, 48 h 0.948 | MV4-11; 0.01 µM, 72 h 0.953 | MV4-11; 0.1 µM, 24 h 0.929 | MV4-11; 0.1 µM, 48 h 0.918 | MV4-11; 0.1 µM, 72 h 0.946 | MV4-11; 1 µM, 24 h 1.21
active: CMK; 1 µM, 72 h 2.28 | MV4-11; 1 µM, 48 h 3.08 | MV4-11; 1 µM, 72 h 3.17
